# Assay results as given in ChEMBL document CHEMBL3988442, “University of Dundee, Small-Polar-MMV Screening Library” (2021).
# Molecular target: T1, Aspartate--tRNA(Asp/Asn) ligase (Mycobacterium tuberculosis (strain ATCC 25618 / H37Rv)) (UniProt P9WFW3); further: in the data most compounds retested in dose-response had high values
# T1 sequence (whole entry): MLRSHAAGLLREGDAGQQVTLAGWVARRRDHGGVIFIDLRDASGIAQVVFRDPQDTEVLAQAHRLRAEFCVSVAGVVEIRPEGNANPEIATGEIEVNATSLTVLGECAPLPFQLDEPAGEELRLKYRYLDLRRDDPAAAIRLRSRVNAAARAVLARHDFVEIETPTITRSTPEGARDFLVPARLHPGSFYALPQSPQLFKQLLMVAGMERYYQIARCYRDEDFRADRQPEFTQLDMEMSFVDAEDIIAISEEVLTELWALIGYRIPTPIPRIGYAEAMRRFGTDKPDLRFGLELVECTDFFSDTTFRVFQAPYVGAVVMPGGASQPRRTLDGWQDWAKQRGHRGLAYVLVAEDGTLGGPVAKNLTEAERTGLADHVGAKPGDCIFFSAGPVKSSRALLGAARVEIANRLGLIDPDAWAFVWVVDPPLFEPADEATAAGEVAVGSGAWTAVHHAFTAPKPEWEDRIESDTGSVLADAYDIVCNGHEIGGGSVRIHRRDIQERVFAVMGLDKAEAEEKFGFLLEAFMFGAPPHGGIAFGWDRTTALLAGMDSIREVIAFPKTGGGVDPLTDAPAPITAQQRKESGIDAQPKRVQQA
# Experiment: Assay for Asp RNA synthetase-1 from Mycobacterium tuberculosis
# Assay type: functional
# Design: scale not given: direction of the effect not stated beside the values
# Settings: 30 µM
row,SMILES,Percent Effect
1,Cc1cnn(CC2CCCN2C(=O)c2cc3ccccc3[nH]c2=O)c1 (stereo not given),-1.15%
2,Cc1ccc(C(C)NC(=O)Cc2c(C)nc3c(c2C)c(=O)[nH]n3C)o1 (stereo not given),18.6%
3,NC(=O)c1cccc(CC2CCN(C(=O)CO)C2)c1 (stereo not given),3.02%
4,CN(C)C1CCN(C(=O)NCc2ccc(Cn3cncn3)cc2)CC1,-3.07%
5,Cc1cc(C)c2nc(CN3CC[C@@H](O)C3)cc(O)c2c1,3.16%
6,CCc1ccc(CN(CCCn2ccnc2)Cc2ccc(C)s2)o1,2.1%
7,COc1cccc(-c2nc(C)c(C(=O)NC(CO)CCSC)s2)c1 (stereo not given),-3.69%
8,Cc1nn(C)c(C)c1NC(=O)CCn1ncc2c(C)cccc21,10.1%
9,COc1ccccc1OCCN1CCC(N2CCNC2=O)CC1,-1.95%
10,CN(CCOc1cccc(CN)c1)C1CCOCC1,-0.881%
11,O=C(C1CCOCC1)N1CC[C@H]2C[C@@H](c3ccncn3)O[C@@H]2C1,1.69%
12,CC(C)c1nnc2ccc(N3CCC(C(N)=O)CC3)nn12,-3.92%
13,COc1cc(C(=O)N(Cc2ccc(F)cc2)C2CC2)cc2c1OCCO2,9.07%
14,O=C1NC2(CCN(C(=O)Cc3ccsc3)CC2)CC1c1ccncc1 (stereo not given),1.5%
15,O=C(CC1CC1)N1CCC2(CC1)CN(c1ncccn1)CCO2,-1.87%
16,Cc1ncccc1CNCC1CCN(CC(O)c2ccccc2)CC1 (stereo not given),0.218%
17,CCC(C)(NCC(=O)N(c1ccccc1)C(C)C)c1nc(C)cs1 (stereo not given),1.2%
18,CC(O)CN1CCN(C(=O)CN(C)c2ccc(Cl)cn2)CC1 (stereo not given),0.546%
19,COC(=O)c1sccc1S(=O)(=O)N1CCC(Oc2ncccc2Cl)CC1,-5.87%
20,Cc1cc(-c2cnn(CCNC(=O)C3CCCO3)c2C2CC2)on1 (stereo not given),-4.09%

row,SMILES,Percent Effect
1,Cc1csc(C2CCCCN2C(=O)CN(C)Cc2ccccc2)n1 (stereo not given),-3.92%
2,O=C(Cc1cccc(Cl)c1)N[C@@H]1CCNC[C@H]1O,-3.06%
3,Cc1nn(C)c(N2CCOCC2)c1CNCc1ccnc(N(C)C)c1,-1.27%
4,CCNC(=O)c1ccc2c(c1)nc1n2CCN(Cc2ccco2)C1,3.83%
5,c1cnnc(N2CCCC2CNCc2nc(C3CC3)no2)c1 (stereo not given),-4.43%
6,COCC(=O)N1CCCC2(CCN(c3ccsc3)C2=O)C1 (stereo not given),-1.49%
7,CC1CCCN(CC(=O)N2CCC(c3ncc4c(n3)CCNC4)CC2)C1 (stereo not given),-2.22%
8,Cc1ncc2c(n1)CN(Cc1nc3ccccc3o1)CC2,-5.8%
9,COCCN1CCC2(CC1)CN(C(=O)N(C)C)c1ccc(C)cc12,0.0764%
10,CC1CCN(S(=O)(=O)NCc2ccccc2Cn2cncn2)CC1,-6.51%
11,CSCC[C@H](N)C(=O)NCc1cc2n(n1)CCCN(C1CCCCC1)C2,-6.77%
12,Cc1nc(CN2CCOC(CNc3cccnn3)C2)oc1C (stereo not given),-4%
13,COc1ccc(CC(=O)NC2(C)CCS(=O)(=O)C2)cc1F (stereo not given),4.95%
14,Cc1ccc(CNC(=O)CN2CCCC(Cn3cncn3)C2)s1 (stereo not given),-2.78%
15,COc1ccc(CN2CCC[C@@H]3CN(C(=O)c4ccco4)C[C@@H]32)cc1,5.87%
16,COc1ncccc1C(=O)N1CCN(C(=O)Cc2ccccn2)CC1,4.26%
17,Cn1cc(CN2CCn3c(CNC(=O)c4cccn4C)cnc3C2)cn1,12.8%
18,CS(=O)(=O)N1CCC[C@]2(C[C@@H](Oc3ncccc3F)CO2)C1,7.67%
19,CNS(=O)(=O)c1ccc(C(=O)NC2CCOc3ccccc32)o1 (stereo not given),-4.13%
20,CC1CCc2nc(O)c(C(=O)NCc3cccc(F)c3)cc2C1 (stereo not given),1.04%

# Molecular target: Shiga toxin 2 (Escherichia coli O157:H7) (UniProt P09385+P09386)
# Experiment: E. coli 0.157:H7 Shiga Toxin SOP - stx2 screening assay
# Assay type: functional
# Design: scale not given: direction of the effect not stated beside the values
# Settings: 30 µM
row,SMILES,Percent Effect
1,Cc1cnn(CC2CCCN2C(=O)c2cc3ccccc3[nH]c2=O)c1 (stereo not given),22.9%
2,Cc1ccc(C(C)NC(=O)Cc2c(C)nc3c(c2C)c(=O)[nH]n3C)o1 (stereo not given),-15.3%
3,NC(=O)c1cccc(CC2CCN(C(=O)CO)C2)c1 (stereo not given),-19.3%
4,CN(C)C1CCN(C(=O)NCc2ccc(Cn3cncn3)cc2)CC1,-19.9%
5,Cc1cc(C)c2nc(CN3CC[C@@H](O)C3)cc(O)c2c1,7.54%
6,CCc1ccc(CN(CCCn2ccnc2)Cc2ccc(C)s2)o1,-1.1%
7,COc1cccc(-c2nc(C)c(C(=O)NC(CO)CCSC)s2)c1 (stereo not given),-34.8%
8,Cc1nn(C)c(C)c1NC(=O)CCn1ncc2c(C)cccc21,-31.5%
9,COc1ccccc1OCCN1CCC(N2CCNC2=O)CC1,21%
10,CN(CCOc1cccc(CN)c1)C1CCOCC1,-50.4%
11,O=C(C1CCOCC1)N1CC[C@H]2C[C@@H](c3ccncn3)O[C@@H]2C1,-27.6%
12,CC(C)c1nnc2ccc(N3CCC(C(N)=O)CC3)nn12,-20.5%
13,COc1cc(C(=O)N(Cc2ccc(F)cc2)C2CC2)cc2c1OCCO2,-12.1%
14,O=C1NC2(CCN(C(=O)Cc3ccsc3)CC2)CC1c1ccncc1 (stereo not given),-5.98%
15,O=C(CC1CC1)N1CCC2(CC1)CN(c1ncccn1)CCO2,5.46%
16,Cc1ncccc1CNCC1CCN(CC(O)c2ccccc2)CC1 (stereo not given),-34.9%
17,CCC(C)(NCC(=O)N(c1ccccc1)C(C)C)c1nc(C)cs1 (stereo not given),-25.8%
18,CC(O)CN1CCN(C(=O)CN(C)c2ccc(Cl)cn2)CC1 (stereo not given),-10.6%
19,COC(=O)c1sccc1S(=O)(=O)N1CCC(Oc2ncccc2Cl)CC1,4.83%
20,Cc1cc(-c2cnn(CCNC(=O)C3CCCO3)c2C2CC2)on1 (stereo not given),7.9%

row,SMILES,Percent Effect
1,Cc1csc(C2CCCCN2C(=O)CN(C)Cc2ccccc2)n1 (stereo not given),8.13%
2,O=C(Cc1cccc(Cl)c1)N[C@@H]1CCNC[C@H]1O,49.4%
3,Cc1nn(C)c(N2CCOCC2)c1CNCc1ccnc(N(C)C)c1,25.6%
4,CCNC(=O)c1ccc2c(c1)nc1n2CCN(Cc2ccco2)C1,-56%
5,c1cnnc(N2CCCC2CNCc2nc(C3CC3)no2)c1 (stereo not given),5.95%
6,COCC(=O)N1CCCC2(CCN(c3ccsc3)C2=O)C1 (stereo not given),0.668%
7,CC1CCCN(CC(=O)N2CCC(c3ncc4c(n3)CCNC4)CC2)C1 (stereo not given),-1.44%
8,Cc1ncc2c(n1)CN(Cc1nc3ccccc3o1)CC2,-2.56%
9,COCCN1CCC2(CC1)CN(C(=O)N(C)C)c1ccc(C)cc12,-2.72%
10,CC1CCN(S(=O)(=O)NCc2ccccc2Cn2cncn2)CC1,4.16%
11,CSCC[C@H](N)C(=O)NCc1cc2n(n1)CCCN(C1CCCCC1)C2,5.19%
12,Cc1nc(CN2CCOC(CNc3cccnn3)C2)oc1C (stereo not given),0.662%
13,COc1ccc(CC(=O)NC2(C)CCS(=O)(=O)C2)cc1F (stereo not given),-19.1%
14,Cc1ccc(CNC(=O)CN2CCCC(Cn3cncn3)C2)s1 (stereo not given),-43.9%
15,COc1ccc(CN2CCC[C@@H]3CN(C(=O)c4ccco4)C[C@@H]32)cc1,0.332%
16,COc1ncccc1C(=O)N1CCN(C(=O)Cc2ccccn2)CC1,-53.3%
17,Cn1cc(CN2CCn3c(CNC(=O)c4cccn4C)cnc3C2)cn1,-22.6%
18,CS(=O)(=O)N1CCC[C@]2(C[C@@H](Oc3ncccc3F)CO2)C1,-11.6%
19,CNS(=O)(=O)c1ccc(C(=O)NC2CCOc3ccccc32)o1 (stereo not given),5.97%
20,CC1CCc2nc(O)c(C(=O)NCc3cccc(F)c3)cc2C1 (stereo not given),-8.04%
